About 8,800 targets were measured; listed, in parts, are those with a hit and a random draw of the rest. About 0.5% of all pairs of compound and target were hits.
How the values were obtained:
Assay in all cases: log2 fold change, soluble protein after heating vs DMSO (PISA); higher = thermal stabilisation; K562 lysate, 10 uM; active = over 0.2 and 3.5 SD of the protein, either way, in both replicates (recomputed)
[1] = compound: CS(=O)(=O)N1CCN(Cc2cc3nc(-c4cccc5[nH]ncc45)nc(N4CCOCC4)c3s2)CC1 [pictilisib]
Outline: (§1)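 K562 pellets were dounce-homogenised in PBS pH 7.4 with 1 mM MgCl2, and the crude extract at 1 mg/mL protein was treated with 10 μM compound for 30 min. Aliquots were heated for 3 min across 48°C-58°C, pooled, and brought to 0.5% NP-40 at 4°C; soluble protein was the supernatant after 21,000xg for 90 min. Soluble protein was quantified by TMTpro 16plex LC-MS/MS with channel sums equalised, and reported as log2 fold change in thermal stability against DMSO controls, with values from duplicates.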

[2] = compound: Cc1cc(Nc2cc(N3CCN(C)CC3)nc(Sc3ccc(NC(=O)C4CC4)cc3)n2)n[nH]1 [tozasertib]
Outline: as §1

[3] = compound: Cc1ccc(NC(=O)c2ccc(CN3CC[C@H](N(C)C)C3)c(C(F)(F)F)c2)cc1Nc1nccc(-c2cncnc2)n1 [bafetinib]
Outline: as §1

[4] = compound: NC1(c2ccc(-c3nc4ccn5c(=O)[nH]nc5c4cc3-c3ccccc3)cc2)CCC1
Outline: as §1

[5] = compound: C[C@@H](Oc1cc(-c2cnn(C3CCNCC3)c2)cnc1N)c1c(Cl)ccc(F)c1Cl [crizotinib]
Outline: as §1

[6] = compound: C[C@H](C1=CC=C(C=C1)C(=O)NC2=C3C=CNC3=NC=C2)N
Outline: as §1

[7] = compound: C[C@H](Nc1ncnc2nc[nH]c12)c1cc2cccc(Cl)c2c(=O)n1-c1ccccc1 [duvelisib]
Outline: as §1

[8] = compound: Cc1cc(Nc2cc(CN3CCOCC3)c3nc(C)c(Cc4ccc(Cl)cc4F)n3n2)n[nH]1 [gandotinib]
Outline: as §1

[9] = compound: Cc1ccc(-n2nc(C(C)(C)C)cc2NC(=O)Nc2ccc(OCCN3CCOCC3)c3ccccc23)cc1 [doramapimod]
Outline: as §1

[10] = compound: Cc1cccc(CC(=O)N2CCc3c2ccc(-c2cn(C)c4ncnc(N)c24)c3F)n1
Outline: as §1

[11] = compound: Cc1cn(-c2cc(NC(=O)c3ccc(C)c(Nc4nccc(-c5cccnc5)n4)c3)cc(C(F)(F)F)c2)cn1 [nilotinib]
Outline: as §1

[12] = compound: Cc1nc(Nc2n[nH]c3c2CN(C(=O)N[C@H](CN(C)C)c2ccccc2)C3(C)C)c2sccc2n1
Outline: as §1

[13] = compound: Cc1nc(Nc2ncc(C(=O)Nc3c(C)cccc3Cl)s2)cc(N2CCN(CCO)CC2)n1 [dasatinib]
Outline: as §1

[14] = compound: Cc1ncc(-c2ccnc(Nc3ccc(S(C)(=O)=O)cc3)n2)n1C(C)C
Outline: as §1

[15] = compound: Cn1cc(-c2ccc3c(c2)CCN3C(=O)Cc2cccc(C(F)(F)F)c2)c2c(N)ncnc21
Outline: as §1

[16] = compound: Cn1cc(CNCC2CCN(c3ncc(C(=O)NO)cn3)CC2)c2ccccc21 [quisinostat]
Outline: as §1

[17] = compound: Cn1cncc1[C@@](N)(c1ccc(Cl)cc1)c1ccc2c(c1)c(-c1cccc(Cl)c1)cc(=O)n2C [tipifarnib]
Outline: as §1

[18] = compound: NC(=O)Nc1cc(-c2cccc(F)c2)sc1C(=O)N[C@H]1CCCNC1
Outline: as §1

[19] = compound: CS(=O)(=O)CCNCc1ccc(-c2ccc3ncnc(Nc4ccc(OCc5cccc(F)c5)c(Cl)c4)c3c2)o1 [lapatinib]
Outline: as §1

[20] = compound: NC(=O)c1cnc(N[C@@H]2CCCC[C@@H]2N)nc1Nc1cccc(-n2nccn2)c1
Outline: as §1

Measured: log2 fold change

CXCL14 (UniProt O95715)
Chain of UniProt O95715 (O95715 whole entry, looked up): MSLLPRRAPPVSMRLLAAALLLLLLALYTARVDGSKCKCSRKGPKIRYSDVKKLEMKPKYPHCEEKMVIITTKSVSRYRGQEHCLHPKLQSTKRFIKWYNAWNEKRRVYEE
inactive: [1] -0.083 | [2] -0.021 | [3] -0.649

CNOT2 (UniProt F8VRS8)
inactive: [4] -0.122

DNA2 (UniProt P51530)
Chain of UniProt P51530 (P51530 whole entry, looked up): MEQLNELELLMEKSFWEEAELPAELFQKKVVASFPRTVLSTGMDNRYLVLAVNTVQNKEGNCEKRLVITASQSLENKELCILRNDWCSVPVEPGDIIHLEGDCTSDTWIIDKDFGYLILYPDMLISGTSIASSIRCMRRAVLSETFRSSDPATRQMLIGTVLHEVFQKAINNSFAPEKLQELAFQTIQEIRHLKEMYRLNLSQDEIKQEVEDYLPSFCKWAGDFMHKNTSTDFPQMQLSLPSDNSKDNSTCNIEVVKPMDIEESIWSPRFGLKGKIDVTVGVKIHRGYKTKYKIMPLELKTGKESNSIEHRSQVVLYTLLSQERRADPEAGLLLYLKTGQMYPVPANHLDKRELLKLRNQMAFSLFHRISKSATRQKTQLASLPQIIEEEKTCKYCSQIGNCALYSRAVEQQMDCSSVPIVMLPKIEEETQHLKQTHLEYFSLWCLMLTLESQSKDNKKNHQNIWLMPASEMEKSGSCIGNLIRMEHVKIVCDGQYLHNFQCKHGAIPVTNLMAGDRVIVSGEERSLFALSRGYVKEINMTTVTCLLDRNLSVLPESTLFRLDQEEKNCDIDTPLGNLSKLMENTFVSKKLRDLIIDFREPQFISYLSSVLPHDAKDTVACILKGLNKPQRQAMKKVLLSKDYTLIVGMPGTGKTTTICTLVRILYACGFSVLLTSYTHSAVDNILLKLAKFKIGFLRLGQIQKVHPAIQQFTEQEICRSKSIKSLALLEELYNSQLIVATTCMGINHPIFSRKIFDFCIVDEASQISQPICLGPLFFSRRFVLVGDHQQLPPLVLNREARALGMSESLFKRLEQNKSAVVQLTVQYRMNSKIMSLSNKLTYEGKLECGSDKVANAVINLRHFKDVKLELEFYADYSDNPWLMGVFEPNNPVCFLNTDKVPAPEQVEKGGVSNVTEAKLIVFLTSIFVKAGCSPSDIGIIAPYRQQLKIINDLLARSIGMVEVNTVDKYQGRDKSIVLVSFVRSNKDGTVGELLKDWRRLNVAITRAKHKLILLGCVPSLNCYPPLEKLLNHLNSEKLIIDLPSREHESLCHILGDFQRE
inactive: [5] -0.046 | [6] 0.052 | [7] -0.02 | [8] 0.013 | [2] -0.07 | [9] 0.051 | [10] -0.017 | [11] 0.011 | [12] 0.007 | [13] 0.069 | [14] 0.005 | [15] 0.05 | [16] -0.069 | [17] -0.04 | [18] 0.043 | [4] 0.067

CHFR (UniProt Q96EP1)
Chain of UniProt Q96EP1 (Q96EP1 whole entry, looked up): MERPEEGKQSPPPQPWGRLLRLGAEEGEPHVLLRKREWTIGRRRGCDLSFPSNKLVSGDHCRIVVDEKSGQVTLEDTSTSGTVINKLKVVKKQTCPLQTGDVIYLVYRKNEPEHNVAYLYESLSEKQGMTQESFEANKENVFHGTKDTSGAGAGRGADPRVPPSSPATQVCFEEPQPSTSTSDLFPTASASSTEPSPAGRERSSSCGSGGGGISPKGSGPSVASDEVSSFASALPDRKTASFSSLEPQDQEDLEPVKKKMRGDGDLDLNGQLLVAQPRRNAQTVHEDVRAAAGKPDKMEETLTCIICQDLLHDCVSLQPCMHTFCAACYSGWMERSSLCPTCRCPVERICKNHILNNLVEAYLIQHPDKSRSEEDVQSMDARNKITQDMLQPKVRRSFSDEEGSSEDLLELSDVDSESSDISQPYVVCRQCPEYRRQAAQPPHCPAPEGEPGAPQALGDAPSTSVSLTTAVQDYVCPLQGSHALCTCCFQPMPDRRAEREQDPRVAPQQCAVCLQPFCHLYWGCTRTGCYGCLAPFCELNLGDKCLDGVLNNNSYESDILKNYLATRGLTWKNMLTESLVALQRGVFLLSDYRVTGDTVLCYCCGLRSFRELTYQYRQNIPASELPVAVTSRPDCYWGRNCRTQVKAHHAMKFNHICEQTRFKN
inactive: [19] -0.062 | [5] -0.051 | [7] 0.023 | [2] -0.063 | [9] -0.012 | [11] 0.035 | [12] 0.082 | [13] 0.017 | [14] 0.019 | [15] 0.049 | [16] 0.02 | [17] 0.013 | [18] 0.036 | [20] 0.246 | [4] 0.005

COX7B (UniProt P24311)
Chain of UniProt P24311 (P24311 whole entry, looked up): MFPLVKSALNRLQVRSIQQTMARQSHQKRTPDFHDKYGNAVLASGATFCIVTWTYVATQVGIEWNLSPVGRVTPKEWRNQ
inactive: [19] -0.002 | [5] 0.058 | [6] 0.025 | [7] 0.005 | [8] 0.01 | [2] 0.035 | [9] 0.035 | [10] 0.099 | [11] 0.001 | [12] 0.017 | [13] -0.008 | [14] 0.016 | [15] 0.025 | [16] 0.047 | [17] 0.023 | [18] -0.03 | [20] -0.047 | [4] 0

CLASP1 isoform 4 (UniProt Q7Z460)
Chain of UniProt Q7Z460 (Q7Z460 whole entry, looked up): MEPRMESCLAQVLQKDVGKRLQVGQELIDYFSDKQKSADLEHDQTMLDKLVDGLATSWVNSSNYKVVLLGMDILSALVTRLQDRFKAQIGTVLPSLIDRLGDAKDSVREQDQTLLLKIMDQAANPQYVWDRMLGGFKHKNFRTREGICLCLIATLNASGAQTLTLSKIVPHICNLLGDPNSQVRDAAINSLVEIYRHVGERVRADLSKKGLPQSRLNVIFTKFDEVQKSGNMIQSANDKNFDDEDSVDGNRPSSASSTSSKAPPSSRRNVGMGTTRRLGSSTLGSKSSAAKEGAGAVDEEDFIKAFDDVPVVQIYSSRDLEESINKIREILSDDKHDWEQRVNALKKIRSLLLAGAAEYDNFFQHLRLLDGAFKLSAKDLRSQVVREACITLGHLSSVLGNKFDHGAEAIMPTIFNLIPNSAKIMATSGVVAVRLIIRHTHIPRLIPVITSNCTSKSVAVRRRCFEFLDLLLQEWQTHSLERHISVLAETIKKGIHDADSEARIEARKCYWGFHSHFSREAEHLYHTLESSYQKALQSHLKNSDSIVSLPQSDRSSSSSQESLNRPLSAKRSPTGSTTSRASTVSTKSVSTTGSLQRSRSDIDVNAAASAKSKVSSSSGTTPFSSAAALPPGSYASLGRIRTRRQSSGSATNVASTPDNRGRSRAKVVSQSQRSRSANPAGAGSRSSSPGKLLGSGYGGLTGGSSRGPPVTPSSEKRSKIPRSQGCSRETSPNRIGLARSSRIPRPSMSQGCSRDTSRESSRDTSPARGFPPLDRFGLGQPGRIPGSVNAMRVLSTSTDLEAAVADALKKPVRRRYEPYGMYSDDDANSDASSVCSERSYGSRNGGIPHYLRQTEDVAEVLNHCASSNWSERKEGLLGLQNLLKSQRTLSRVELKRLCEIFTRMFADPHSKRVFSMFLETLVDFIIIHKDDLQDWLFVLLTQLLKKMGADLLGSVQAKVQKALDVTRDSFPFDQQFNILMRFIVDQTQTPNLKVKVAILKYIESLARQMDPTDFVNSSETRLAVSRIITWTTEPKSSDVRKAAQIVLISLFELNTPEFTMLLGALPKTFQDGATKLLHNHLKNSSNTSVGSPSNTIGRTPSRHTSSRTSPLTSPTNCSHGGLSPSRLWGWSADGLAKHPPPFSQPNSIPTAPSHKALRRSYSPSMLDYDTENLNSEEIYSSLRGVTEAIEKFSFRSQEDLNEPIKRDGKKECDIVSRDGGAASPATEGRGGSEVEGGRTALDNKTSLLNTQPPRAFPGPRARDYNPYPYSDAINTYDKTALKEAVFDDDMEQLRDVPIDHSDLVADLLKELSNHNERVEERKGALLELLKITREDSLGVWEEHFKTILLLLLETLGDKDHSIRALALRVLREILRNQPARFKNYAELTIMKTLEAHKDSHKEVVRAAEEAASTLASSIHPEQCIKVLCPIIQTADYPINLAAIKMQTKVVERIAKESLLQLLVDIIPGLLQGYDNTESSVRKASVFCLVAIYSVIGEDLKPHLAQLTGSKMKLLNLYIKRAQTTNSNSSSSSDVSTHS
inactive: [11] -0.113 | [12] 0.126 | [14] 0.09 | [17] -0.301 | [4] 0.111

DALRD3 (UniProt Q5D0E6)
Chain of UniProt Q5D0E6 (Q5D0E6 whole entry, looked up): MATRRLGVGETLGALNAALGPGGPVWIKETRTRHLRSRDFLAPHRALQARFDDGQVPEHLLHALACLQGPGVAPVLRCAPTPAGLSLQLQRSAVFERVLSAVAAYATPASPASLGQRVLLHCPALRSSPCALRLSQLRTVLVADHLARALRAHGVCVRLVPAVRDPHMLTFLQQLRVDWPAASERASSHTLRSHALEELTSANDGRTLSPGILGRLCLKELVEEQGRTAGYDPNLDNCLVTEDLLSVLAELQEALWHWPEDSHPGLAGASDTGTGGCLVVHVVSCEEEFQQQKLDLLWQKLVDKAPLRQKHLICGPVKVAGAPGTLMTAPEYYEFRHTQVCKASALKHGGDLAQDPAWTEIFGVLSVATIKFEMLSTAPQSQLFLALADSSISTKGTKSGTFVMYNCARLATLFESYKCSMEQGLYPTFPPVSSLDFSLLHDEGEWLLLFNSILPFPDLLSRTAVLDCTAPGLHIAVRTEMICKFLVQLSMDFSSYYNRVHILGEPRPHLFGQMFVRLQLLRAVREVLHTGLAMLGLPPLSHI
inactive: [19] 0.021 | [6] -0.131 | [8] -0.087 | [2] 0.139 | [10] 0.096 | [20] -0.03 | [4] 0.207

CLIP1, A0A3B3ITA2
inactive: [5] -0.033 | [6] -0.222 | [8] 0.55 | [9] -0.138 | [10] 0.269 | [16] -0.169 | [18] 0.017

CSNK1G3 isoform 4 (UniProt Q9Y6M4)
Chain of UniProt Q9Y6M4 (Q9Y6M4 whole entry, looked up): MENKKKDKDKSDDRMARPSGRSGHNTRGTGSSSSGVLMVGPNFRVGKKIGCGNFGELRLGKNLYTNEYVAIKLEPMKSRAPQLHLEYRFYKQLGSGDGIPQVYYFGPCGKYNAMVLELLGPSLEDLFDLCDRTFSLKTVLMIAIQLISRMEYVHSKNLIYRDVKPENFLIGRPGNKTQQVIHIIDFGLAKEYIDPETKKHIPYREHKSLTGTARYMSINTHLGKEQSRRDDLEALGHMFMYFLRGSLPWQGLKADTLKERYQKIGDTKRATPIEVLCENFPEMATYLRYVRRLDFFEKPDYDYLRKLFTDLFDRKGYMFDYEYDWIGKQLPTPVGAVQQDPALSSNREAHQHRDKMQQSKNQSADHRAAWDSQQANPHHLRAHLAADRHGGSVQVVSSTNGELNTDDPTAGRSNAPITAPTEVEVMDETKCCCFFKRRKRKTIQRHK
inactive: [19] -0.035 | [20] 0.083

Reference: the supplement of paper PMC10849652
